Experimental data taken from PubChem BioAssay.
The source made the active and inactive calls. Unless noted, the rule behind the calls is not given here.

Key:
[1] = A549 cell viability effects, profiling panel, calcein-AM fluorescence, 48 h, basal (AID 1162); settings: higher = more signal; note: test concentration not given here
[2] = adipocyte viability effects, profiling panel, cell-based, 3T3-L1 adipocytes, calcein-AM fluorescence, 48 h, basal (AID 1163); settings: 3T3-L1 adipocytes viability, higher = more signal; note: test concentration not given here
[3] = HepG2 cell viability effects, profiling panel, calcein-AM fluorescence, 48 h, basal (AID 1164); settings: higher = more signal; note: test concentration not given here
[4] = MM1S cell viability effects, profiling panel, calcein-AM fluorescence, 48 h, basal (AID 1165); settings: higher = more signal;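 note: viability of MM1S multiple myeloma cells under basal unstimulated conditions; test concentration not given here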
[5] = basal RPMI8226 viability, no added stimulus, profiling panel, cell-based, calcein-AM fluorescence, 48 h, PK04 Diversity Set (AID 1166); settings: RPMI8226 myeloma viability, higher = more signal;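 note: cells grown under basal conditions without added stimulus; test concentration not given here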
[6] = basal HepG2 mitochondrial membrane potential changes, profiling panel, cell-based, JC-1 fluorescence, 24 h, 100 nL compound (AID 1167); settings: higher = more signal; note: test concentration not given here
[7] = basal 3T3-L1 adipocyte mitochondrial potential changes, profiling panel, cell-based, JC-1 fluorescence, 3T3-L1 adipocytes, 24 h, 100 nL compound (AID 1168); settings: JC-1 mitochondrial fluorescence, higher = more signal, called active from +8 up or from −8 down; note: test concentration not given here
[8] = basal RPMI8226 mitochondrial membrane potential changes, profiling panel, cell-based, JC-1 fluorescence, 24 h, 100 nL compound (AID 1169); settings: RPMI8226 myeloma, JC-1 mitochondrial potential fluorescence, higher = more signal; note: test concentration not given here
[9] = basal MM1S mitochondrial membrane potential changes, profiling panel, cell-based, JC-1 fluorescence, 24 h, 100 nL compound (AID 1170); settings: higher = more signal; note: test concentration not given here
[10] = A549 lung cancer cell viability effects, profiling panel, resazurin fluorescence, 24 h, PK04 Diversity Set (AID 1171); settings: higher = more signal, called active from +8 up or from −8 down; note: test concentration not given here
[11] = HepG2 liver cancer cell viability effects, profiling panel, resazurin fluorescence, 24 h, PK04 Diversity Set (AID 1172); settings: higher = more signal; note: test concentration not given here
[12] = basal S. cerevisiae growth modulation, no modifier, primary screen, OD600, strain BY4716, 24 h, basal condition (AID 1173); settings: OD600, 24 h, higher = more signal, called active from +8 up or from −8 down
[13] = MM1S myeloma cell viability, profiling panel, resazurin fluorescence, basal, 24 h, PK04 Diversity Set (AID 1174); settings: higher = more signal, called active from +8 up or from −8 down;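 note: MM1S multiple myeloma cell line; test concentration not given here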
[14] = molecular target: Dihydroorotate dehydrogenase (quinone), mitochondrial (Plasmodium falciparum (isolate 3D7)) (UniProt Q08210); assay: PfDHODH enzyme inhibitors, primary screen, biochemical, C-terminal His tag, absorbance 600 nm (AID 1175); settings: DCIP absorbance 600 nm, higher = more signal, called active from +8 up or from −8 down;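 note: recombinant parasite enzyme with a five histidine tag at its C terminus; test concentration not given here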
[15] = P. aeruginosa biofilm formation inhibitors, primary screen, strain PAO1, LB-PBS medium, absorbance 600 nm (AID 1176); note: test concentration not given here; settings: P. aeruginosa PAO1 growth/biofilm, A600, 12 h; higher = more signal
[16] = S. cerevisiae RM11-1a growth modifiers, primary screen, strain RM11-1a, OD600, basal, 24 h (AID 1177); settings: OD600, 24 h, higher = more signal, called active from +8 up or from −8 down;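 note: cultures grown under basal conditions with no added stressor; test concentration not given here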
[17] = E. coli acrAB mutant growth effects, primary screen, E. coli filamentation inducers, strain DRC39, OD650, 24 h (AID 1178); settings: higher = more signal, called active from +8 up or from −8 down;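 note: growth measured as culture turbidity by optical density at 650 nm; test concentration not given here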
[18] = E. coli acrAB mutant growth effects, primary screen, E. coli filamentation inducers, strain DRC39, OD650, 48 h (AID 1179);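 note: screen aims at cell division blockers that make cells filament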; settings: E. coli DRC39 delta-acrAB growth, higher = more signal, called active from +8 up or from −8 down
[19] = RPMI8226 myeloma cell viability, profiling panel, resazurin fluorescence, basal, 24 h, PK04 Diversity Set (AID 1180); settings: higher = more signal;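 note: RPMI8826 multiple myeloma cell line at 5000 cells per well; test concentration not given here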
[20] = molecular target: E3 ubiquitin-protein ligase XIAP (Homo sapiens) (UniProt P98170); assay: XIAP binders, primary screen, biophysical, small-molecule microarray, fluorescence 635 nm (AID 1181); settings: small-molecule microarray binding, higher = more signal;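 note: score merges 667 nm emission and signal to noise over triplicate slides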
Chain of E3 ubiquitin-protein ligase XIAP (Homo sapiens) (P98170 whole entry, looked up): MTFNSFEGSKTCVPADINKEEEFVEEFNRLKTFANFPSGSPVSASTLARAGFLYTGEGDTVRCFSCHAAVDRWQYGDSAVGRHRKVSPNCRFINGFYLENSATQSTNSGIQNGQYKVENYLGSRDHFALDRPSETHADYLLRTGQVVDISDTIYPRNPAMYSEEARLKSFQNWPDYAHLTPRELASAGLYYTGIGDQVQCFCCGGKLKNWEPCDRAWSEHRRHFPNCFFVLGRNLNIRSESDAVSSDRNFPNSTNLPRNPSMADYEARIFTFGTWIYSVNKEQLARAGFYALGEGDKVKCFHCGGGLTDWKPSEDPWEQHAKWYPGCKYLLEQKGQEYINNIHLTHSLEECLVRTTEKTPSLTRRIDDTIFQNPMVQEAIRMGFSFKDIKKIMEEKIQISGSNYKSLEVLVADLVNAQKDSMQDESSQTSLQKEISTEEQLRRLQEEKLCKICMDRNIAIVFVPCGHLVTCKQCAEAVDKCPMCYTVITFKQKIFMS

Chain of Dihydroorotate dehydrogenase (quinone), mitochondrial (Plasmodium falciparum (isolate 3D7)) (Q08210 whole entry, looked up): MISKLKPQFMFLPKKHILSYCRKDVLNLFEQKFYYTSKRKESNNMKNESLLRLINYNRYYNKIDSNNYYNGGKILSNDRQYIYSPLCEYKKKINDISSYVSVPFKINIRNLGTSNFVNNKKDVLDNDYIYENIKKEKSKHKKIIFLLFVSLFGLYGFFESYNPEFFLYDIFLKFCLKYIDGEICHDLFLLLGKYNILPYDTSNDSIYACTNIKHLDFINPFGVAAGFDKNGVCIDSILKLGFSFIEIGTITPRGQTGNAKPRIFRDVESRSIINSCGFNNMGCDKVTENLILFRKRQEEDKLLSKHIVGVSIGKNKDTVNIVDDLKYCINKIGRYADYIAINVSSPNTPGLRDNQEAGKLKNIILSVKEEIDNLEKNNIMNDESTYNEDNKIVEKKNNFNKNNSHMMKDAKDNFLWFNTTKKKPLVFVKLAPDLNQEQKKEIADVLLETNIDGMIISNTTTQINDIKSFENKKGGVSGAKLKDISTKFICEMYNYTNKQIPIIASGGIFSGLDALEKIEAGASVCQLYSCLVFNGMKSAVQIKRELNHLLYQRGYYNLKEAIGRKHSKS

Structure (SMILES)	z-score [1]	z-score [2]	z-score [3]	z-score [4]	z-score [5]	z-score [6]	z-score [7]	z-score [8]	z-score [9]	z-score [10]	z-score [11]	z-score [12]	z-score [13]	composite z-score [14]	z-score [15]	z-score [16]	z-score [17]	z-score [18]	z-score [19]	composite z-score [20]
C=CCN1C(=O)[C@]2(O[C@H](CCn3cc([C@H](O)c4ccccc4)nn3)[C@@H]([Si](C)(C)c3ccc(OC)cc3)[C@@H]2C)c2cc(N3CCC3=O)ccc21	-0.668	0.87	-1.39	-2.05	-2.95	2.75	0.85 (inactive)	-0.949	0.507	-1.71 (inactive)	0.0514	0.743 (inactive)	-1.85 (inactive)	1.04 (inactive)	0.0245 (inactive)	2.44 (inactive)	0.518 (inactive)	-0.0117 (inactive)	-1.67	0.0623
CC(=O)NCCCC[C@@H]1NC(=O)[C@H]2C[C@@H](C(=O)NCCCCCCNC(=O)CS)[C@@H](c3ccc(O)cc3)N2C1=O	-0.224	0.726	-1.28	-0.197	0.0535	-1.33	0.184 (inactive)	-0.0883	-0.213	-0.689 (inactive)	-0.294	0.429 (inactive)	-0.523 (inactive)	0.761 (inactive)	1.08 (inactive)	0.518 (inactive)	-0.622 (inactive)	-1.35 (inactive)	-0.803	0.125
C=CCC(OC(C)=O)[C@@H]1[C@@H](N(Cc2ccc(-c3ccccc3)cc2)C(=O)c2ccc(-c3ccccc3)cc2)c2cc(OCCCO)ccc2N1C(=O)Cc1ccc2ccccc2c1 (stereo not given in full)	-0.475	0.367	0.325	-2.3	-0.806	0.96	-1.07 (inactive)	-0.793	0.292	1.2 (inactive)	0.289	0.274 (inactive)	0.7 (inactive)	-0.0366 (inactive)	0.526 (inactive)	-0.357 (inactive)	-0.433 (inactive)	-0.5 (inactive)	0.465	0.225
COc1ccc(/C=C/C=O)cc1	0.637	-0.243	0.0562	0.418	-1.22	0.555	0.754 (inactive)	-0.464	-0.0737	-0.925 (inactive)	-0.316	-3.59 (inactive)	-0.998 (inactive)	-0.291 (inactive)	0.0061 (inactive)	0.313 (inactive)	0.154 (inactive)	0.0154 (inactive)	-0.495	0.128
C[N+](C)(C)CCCC[C@@H]1NC(=O)[C@H]2C[C@@H](C(=O)NCCCCCCNC(=O)CS)[C@@H](c3cccc(OCCO)c3)N2C1=O	-1.42	-0.132	-0.153	0.0157	-0.682	0.325	0.0973 (inactive)	-0.277	-0.326	-0.257 (inactive)	-0.191	0.578 (inactive)	-0.0499 (inactive)	0.459 (inactive)	-0.0896 (inactive)	0.293 (inactive)	0.474 (inactive)	0.645 (inactive)	-0.442	-0.227
O=C(NC1CC1)[C@@H]1c2ccccc2C(=O)N(Cc2ccccc2Cl)[C@H]1c1ccc(CO)cc1	3.23	1.4	2.25	-0.867	0.97	2.95	0.623 (inactive)	-0.566	1.41	1.76 (inactive)	0.382	-2.09 (inactive)	-0.0621 (inactive)	-1.36 (inactive)	0.994 (inactive)	-2.66 (inactive)	1.28 (inactive)	1.49 (inactive)	0.69	0.0297
CCOC(=O)C1=C[C@@H](C(C)(C)C)N(S(=O)(=O)c2ccc(C)cc2)[C@H]1c1ccc(F)cc1	-1.5	0.131	-1.71	-1.55	-3	4.5	-0.43 (inactive)	-1.03	-0.781	0.627 (inactive)	-0.457	2.32 (inactive)	-0.544 (inactive)	0.412 (inactive)	-0.116 (inactive)	1.78 (inactive)	-0.731 (inactive)	-0.791 (inactive)	-2.36	-0.02
C=C(COC)/C(=C/C[C@@H](OC(C)=O)c1ccc(OCCO)cc1)c1cnc2ccccc2c1	2.32	1.86	0.109	-0.83	-0.175	2.42	-0.502 (inactive)	-0.612	-0.701	0.0521 (inactive)	0.638	-1.39 (inactive)	0.748 (inactive)	-5.97 (inactive)	-0.128 (inactive)	-1.49 (inactive)	1.06 (inactive)	0.968 (inactive)	0.371	0.241
COc1cccc(-c2cccc(=O)o2)c1	-1.06	-0.458	-0.834	0.192	-1.87	-1.27	0.236 (inactive)	0.812	0.0881	0.563 (inactive)	-0.314	-7.29 (inactive)	-0.28 (inactive)	-1.02 (inactive)	0.381 (inactive)	0.346 (inactive)	-0.0605 (inactive)	-0.17 (inactive)	-0.0335	0.488
